According to PubChem BioAssay (EPA / NIEHS):
“And” between values parts separate entries of the source, which are not always exact repeats. Equal values may be shown once. Where a structure was tested more than once in an assay, its records may differ in their call. The source made the active and inactive calls. The calls were made as follows: active = hit-call score of the fitted dose curve at least 0.9, where 1 is the maximum; inactive = score below 0.9.

Legend:
[1] = read-out: Interleukin-8 (IL8), CXCL8 (gene 3576); assay: BSK_CASM3C_IL8: BioMAP Diversity Plus: CASM3C Assay for Interleukin-8 (IL8) Biomarker Activity (AID 2283042); conditions: primary human coronary artery smooth muscle cells; actives raise or lower the signal;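 also: IL-8 protein level quantified by ELISA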
[2] = read-out: Human Leukocyte Antigen - DR isotype (HLADR), HLA-DRA (gene 3122); assay: BSK_CASM3C_HLADR: BioMAP Diversity Plus: CASM3C Assay for Human Leukocyte Antigen - DR isotype (HLADR) Biomarker Activity (AID 2283043); conditions: primary human coronary artery smooth muscle cells; actives raise or lower the signal;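 also: cell-surface HLA-DR protein level quantified by ELISA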
[3] = read-out: Macrophage colony-stimulating factor (MCSF), CSF1 (gene 1435); assay: BSK_CASM3C_MCSF: BioMAP Diversity Plus: CASM3C Assay for Macrophage colony-stimulating factor (MCSF) Biomarker Activity (AID 2283044); conditions: primary human coronary artery smooth muscle cells; actives raise or lower the signal;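 also: M-CSF protein amount quantified by ELISA after 24 h exposure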
[4] = read-out: Low-density lipoprotein receptor (LDLR), LDLR (gene 3949); assay: BSK_CASM3C_LDLR: BioMAP Diversity Plus: CASM3C Assay for Low-density lipoprotein receptor (LDLR) Biomarker Activity (AID 2283045); conditions: primary human coronary artery smooth muscle cells; actives raise or lower the signal;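 also: LDLR protein level on the cell surface quantified by ELISA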
[5] = read-out: Monocyte Chemoattractant Protein-1 (MCP1), CCL2 (gene 6347); assay: BSK_CASM3C_MCP1: BioMAP Diversity Plus: CASM3C Assay for Monocyte Chemoattractant Protein-1 (MCP1) Biomarker Activity (AID 2283046); conditions: primary human coronary artery smooth muscle cells; actives raise or lower the signal;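 also: MCP-1 level quantified by ELISA 24 h after dosing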
[6] = BSK_CASM3C_Proliferation: Cell Proliferation Assessment in the BioMAP Diversity Plus: CASM3C Assay (AID 2283047); conditions: primary human coronary artery smooth muscle cells;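 also: sulforhodamine B total protein stain as relative cell number at 560 nm; sub-confluent cells exposed 48 h before staining; fitted both ways against DMSO so gain or loss of cell number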
[7] = read-out: Monokine induced gamma interferon (MIG), CXCL9 (gene 4283); assay: BSK_CASM3C_MIG: BioMAP Diversity Plus: CASM3C Assay for Monokine induced gamma interferon (MIG) Biomarker Activity (AID 2283048); conditions: primary human coronary artery smooth muscle cells; actives raise or lower the signal;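 also: MIG protein level measured by ELISA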
[8] = read-out: serum amyloid A (SAA), SAA1 (gene 6288); assay: BSK_CASM3C_SAA: BioMAP Diversity Plus: CASM3C Assay for serum amyloid A (SAA) Biomarker Activity (AID 2283049); conditions: primary human coronary artery smooth muscle cells; actives raise or lower the signal;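 also: SAA protein level quantified by ELISA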
[9] = BSK_CASM3C_SRB: Viability Assessment in the BioMAP Diversity Plus: CASM3C Assay (AID 2283050); conditions: primary human coronary artery smooth muscle cells;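 also: total protein by SRB staining as cytotoxicity measure in parallel cultures; cells exposed to compound for 24 h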
[10] = read-out: Thrombomodulin, THBD (gene 7056); assay: BSK_CASM3C_Thrombomodulin: BioMAP Diversity Plus: CASM3C Assay for Thrombomodulin Biomarker Activity (AID 2283051); conditions: primary human coronary artery smooth muscle cells; actives raise or lower the signal;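 also: thrombomodulin protein level measured by ELISA 24 h after dosing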

Row | SMILES | outcome [1] | outcome [2] | outcome [3] | outcome [4] | outcome [5] | outcome [6] | outcome [7] | outcome [8] | outcome [9] | outcome [10] | AC50 [1] | AC50 [3] | AC50 [5] | AC50 [8] | AC50 [4] | AC50 [6] | AC50 [9] | AC50 [2] | AC50 [7] | AC50 [10]
1 | Nc1cc([N+](=O)[O-])ccc1Cl | inactive | inactive | inactive | inactive | inactive | inactive | inactive | inactive | inactive | inactive |  |  |  |  |  |  |  |  |  | 
2 | C[C@H]1C[C@@H]2[C@H]([C@@H](O)C[C@@]3(C)[C@H]2CC[C@]3(O)C(=O)CO)[C@@]2(C)C=CC(=O)C=C12 |  | inactive |  | inactive | inactive | inactive | inactive |  | inactive | inactive | 471 nM (active) and 1.18 µM (active) | 0.15 µM (active) | 4.62 µM (active) | 0.15 µM (active) |  |  |  |  |  | 
3 | C#C[C@]1(O)CC[C@H]2[C@@H]3CCC4=Cc5oncc5C[C@]4(C)[C@H]3CC[C@@]21C | inactive | inactive | inactive |  |  |  | inactive | inactive |  | inactive |  |  | 0.92 µM (active) |  | 33.9 µM (active) | 3.97 µM (active) | 20 µM (active) |  |  | 
4 | COc1cc(C=O)ccc1OC(=O)C(C)C | inactive | inactive | inactive | inactive | inactive | inactive | inactive | inactive | inactive | inactive |  | 2.86 µM (active) |  |  | 0.15 µM (active) |  |  |  |  | 
5 | O=C=NC1CCC(CC2CCC(N=C=O)CC2)CC1 (centres undefined) | inactive | inactive | inactive |  | inactive |  | inactive | inactive | inactive | inactive |  |  |  |  | 0.0156 µM (active) | 0.0151 µM (active) |  |  |  | 
6 | CCCCCCCCC=O | inactive | inactive | inactive | inactive | inactive | inactive | inactive | inactive | inactive | inactive |  |  |  |  |  |  |  |  |  | 
7 | CC(=O)OCCC(C)CC(C)(C)C (centres undefined) | inactive | inactive | inactive | inactive | inactive | inactive | inactive | inactive | inactive | inactive |  |  |  |  |  |  |  | 5 µM (active) |  | 
8 | C=CCOC(=O)CCC1CCCCC1 | inactive | inactive | inactive | inactive | inactive | inactive | inactive | inactive | inactive | inactive |  |  |  |  |  |  |  |  |  | 
9 | CC(C)Oc1ccccc1O | inactive | inactive | inactive | inactive | inactive | inactive | inactive | inactive | inactive | inactive |  |  |  |  |  |  |  |  |  | 
10 | CC(=O)Nc1ccccc1O | inactive | inactive | inactive | inactive | inactive | inactive | inactive | inactive | inactive | inactive |  |  |  |  |  |  |  |  |  | 
11 | CCCCCCCCCCCCCCCCCC(=O)OCC(CC)CCCC (centres undefined) | inactive | inactive | inactive | inactive | inactive | inactive | inactive | inactive | inactive | inactive |  |  |  |  |  |  |  |  |  | 
12 | CC(=O)[C@H]1CC[C@H]2[C@@H]3CC=C4C[C@@H](O)CC[C@]4(C)[C@H]3CC[C@]12C | inactive | inactive | inactive | inactive | inactive | inactive | inactive | inactive | inactive | inactive |  |  | 10.9 µM (active) |  | 1.86 µM (active) | 6.96 µM (active) |  |  |  | 
13 | CC(C)(COC(=O)c1ccccc1)COC(=O)c1ccccc1 | inactive | inactive | inactive | inactive | inactive | inactive | inactive | inactive | inactive | inactive |  |  |  |  |  |  |  |  |  | 
14 | C=C(C)C(=O)O[C@H]1C[C@@H]2CC[C@@]1(C)C2(C)C |  |  |  | inactive |  |  |  | inactive |  | inactive | 22.3 µM (active) | 7.53 µM (active) | 12.4 µM (active) |  |  | 23.5 µM (active) | 13.2 µM (active) | 8.32 µM (active) | 27.1 µM (active) | 
15 | Nc1cc([N+](=O)[O-])ccc1O | inactive | inactive | inactive | inactive | inactive | inactive | inactive | inactive | inactive | inactive |  |  |  |  |  |  |  | 11.8 µM (active) |  | 20 µM (active)
16 | O=C(O)c1ccc([N+](=O)[O-])cc1 | inactive | inactive | inactive | inactive | inactive | inactive | inactive | inactive | inactive | inactive |  |  |  |  |  |  |  |  |  | 
17 | O=C1OC2(c3cc(Br)c(O)c(Br)c3Oc3c2cc(Br)c(O)c3Br)c2c(Cl)c(Cl)c(Cl)c(Cl)c21 | inactive | inactive | inactive | inactive |  | inactive | inactive | inactive | inactive | inactive |  |  | 0.0114 µM (active) |  |  |  |  |  |  | 
18 | CC(=O)/C=C/C1=C(C)CCCC1(C)C | inactive | inactive | inactive | inactive | inactive | inactive | inactive | inactive | inactive | inactive |  |  |  |  |  |  |  |  |  | 
19 | Cc1ccc2n[nH]nc2c1 | inactive | inactive | inactive | inactive | inactive | inactive | inactive | inactive | inactive | inactive |  |  |  |  |  |  |  |  |  | 
20 | Cc1ccc(Nc2ccc(O)c3c2C(=O)c2ccccc2C3=O)cc1 | inactive | inactive | inactive | inactive | inactive | inactive | inactive | inactive | inactive | inactive |  |  |  |  |  |  |  |  |  | 
21 | O=P(c1ccccc1)(c1ccccc1)c1ccccc1 | inactive | inactive | inactive | inactive | inactive | inactive | inactive | inactive | inactive | inactive |  |  |  |  |  |  |  |  |  | 
22 | OC[C@H]1O[C@H](O[C@]2(CCl)O[C@H](CCl)[C@@H](O)[C@@H]2O)[C@H](O)[C@@H](O)[C@H]1Cl | inactive | inactive | inactive | inactive | inactive | inactive | inactive | inactive | inactive | inactive |  |  |  |  |  |  |  |  |  | 
23 | BrC1CCC(Br)C(Br)CCC(Br)C(Br)CCC1Br (centres undefined) | inactive | inactive | inactive | inactive | inactive |  | inactive | inactive | inactive | inactive |  |  |  |  |  | 0.11 µM (active) |  |  |  | 
24 | CCn1c2ccccc2c2cc(N)ccc21 | inactive | inactive |  | inactive | inactive | inactive | inactive | inactive | inactive |  |  | 0.426 µM (active) |  |  |  |  |  |  |  | 2.7 µM (active)
25 | O=C1CCCCCCCCCCCCCCO1 |  |  |  |  |  |  |  |  |  |  | 36.8 µM (active) | 29 µM (active) | 31 µM (active) | 29.8 µM (active) | 30 µM (active) | 20 µM (active) | 30.9 µM (active) | 28.4 µM (active) | 32.6 µM (active) | 27.8 µM (active)
